The results in this text go back to PubChem BioAssay AID493170 (National Center for Advancing Translational Sciences (NCATS), 2011).

Each structure is given as a SMILES string. Results filed as inconclusive are left out. A call without a number means that no potency is given here. The source made the active and inactive calls. The call rests on the fitted dose curve; in most records, active means well fitted inhibition curve with a large enough effect; inconclusive means small, poorly fitted or top-dose-only effect, or effect the other way; inactive means flat fitted curve, though single readings scatter.
Potency means the concentration at half of the fitted maximal effect.

Chain of Ubiquitin carboxyl-terminal hydrolase 2 (Homo sapiens) (O75604 whole entry, looked up): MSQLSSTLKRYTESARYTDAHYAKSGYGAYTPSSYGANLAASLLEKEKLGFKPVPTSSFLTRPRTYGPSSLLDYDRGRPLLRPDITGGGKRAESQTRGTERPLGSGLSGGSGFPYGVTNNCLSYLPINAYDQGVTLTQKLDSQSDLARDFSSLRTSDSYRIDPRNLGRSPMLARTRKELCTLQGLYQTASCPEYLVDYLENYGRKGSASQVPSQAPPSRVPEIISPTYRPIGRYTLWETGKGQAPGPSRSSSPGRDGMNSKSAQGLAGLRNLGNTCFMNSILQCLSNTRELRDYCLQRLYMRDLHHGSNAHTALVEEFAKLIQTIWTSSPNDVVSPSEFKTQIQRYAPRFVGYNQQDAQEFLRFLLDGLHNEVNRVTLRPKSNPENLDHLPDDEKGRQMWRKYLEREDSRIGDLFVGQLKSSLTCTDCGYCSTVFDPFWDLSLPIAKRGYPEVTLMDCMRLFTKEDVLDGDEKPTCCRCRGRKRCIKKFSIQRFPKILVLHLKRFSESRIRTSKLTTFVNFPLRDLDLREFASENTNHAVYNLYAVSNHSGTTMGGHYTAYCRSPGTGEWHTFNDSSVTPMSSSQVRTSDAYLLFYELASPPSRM

The assay has as its target Ubiquitin carboxyl-terminal hydrolase 2 (Homo sapiens) (UniProt O75604). Nature of the assay: Ub-rhodamine 110 based assay for inhibitors Ubiquitin-specific Protease USP2a. Further: nearly all actives have a fitted effect of over 50% in size. Conditions: USP2a Ub-rhodamine110 cleavage, fluorescence; series mostly up to 38.3 µM. From the text: NIH Molecular Libraries Probe Centers Network [MLPCN] NIH Chemical Genomics Center [NCGC] MLPCN Grant: XO1-MH079852-01 PI Name: Nicholson, Ben. Progenra Inc, Malvern, PA NCGC Assay Overview: Homeostasis of cellular proteins is maintained through a combination of synthesis and degradation. The pathway that accounts for the majority of protein degradation is the ubiquitin-proteasomal pathway. Ubiquitin (Ub) is highly conserved in all cells and the generation of a multi-Ub chain typically targets proteins for degradation by the proteasome. However, ubiquitination is highly reversible and dynamic. Deubiquitination, the reverse process, is catalyzed through the action of enzymes referred to as isopeptidases or deubiquitinating enzymes (DUBs). This group of enzymes is collectively responsible for maintaining adequate pools of free ubiquitin and regulating the ubiquitination status of cellular proteins. The class of DUBs referred to as the ubiquitin-specific proteases (USP) family functions endoproteolytically to cleave Ub chains from a wide range of protein substrates. USP2a deubiquitinates fatty acid synthase (FASN) which has recently been identified as an emerging oncology target. To identify inhibitors of USP2a a cell-free assay was employed. This assay measures cleavage of a profluorescent substrate (Ub-Rhodamine 110; Boston Biochem Cat#: U-555) by USP2a. The assay gives a fluorescent read-out at excitation/emission wavelengths of 485/531. The USP2a enzyme was provided by Progenra, Inc. licensed for sale by LifeSensors, Inc.
NCGC Assay Protocol: The assay buffer, prepared fresh at the day of the assay, contains 20mM Tris-HCl pH 8.0, 2mM CaCl2, 2mM beta-Mercaptoethanol, 0.05% CHAPS. 3uL of 10 nM (5 nM final) USP2a, was dispensed into a medium-binding black solid Kalypsys 1,536 well plate using the Kalypsys dispenser. The assay plate was then pinned with 23nL compounds in DMSO with a Kalypsys pintool in columns 5-48 (0.3% final DMSO concentration). The negative control was buffer/DMSO only in column 3. The assay plate is incubated at RT for 30min. Subsequently, 3uL of 300 nM Ub-Rhod110 (150 nM final) was dispensed into the plate using a Kalypsys dispenser. Plates were read after every minute for 7 min on a ViewLux (Perkin Elmer) plate reader using the following wavelengths: Ex 485nm /Em 531nm. Data were normalized to the AC100 inhibition (buffer alone). Concentration-response curves were fitted to the normalized data and the concentration-response curves were then classified based on curve quality (r2), response magnitude and degree of measured activity. The time zero reading was used to flag fluorescence artifacts.
Turning to `O=c1[nH]c(=O)n(Cc2ccc(F)cc2)c(O)c1C=NCCCn1ccnc1`, the Potency result was “inactive”.

Regarding `FC(F)(F)c1ccc2c(c1)N(CCCN1CCN(CCCl)CC1)c1ccccc1S2`, the Potency entry was “inactive”.

For the molecule `COc1ccc(S(=O)(=O)Cc2ccc(C(=O)N3CCC4(CC3)OCCO4)o2)cc1`, the Potency entry was “inactive”.

Regarding `COc1ccc(NC(=O)c2c(C)nn(Cc3ccccc3Cl)c2Cl)cc1Cl`, the Potency result was “inactive”.

Consider `Cc1nn(Cc2ccc(Cl)cc2Cl)c(Cl)c1C(=O)Nc1ccc(OC(F)F)cc1`, for which the Potency result is “inactive”.

With `CC1Oc2cc3c(-c4c(O)cc(O)c5c(O)c6c(cc45)OC(C)C(C)C6=O)c(O)cc(O)c3c(O)c2C(=O)C1C` (stereo unspecified), the Potency is 2 µM (active).

For `O=C(O)c1cccc2c1NC(C(=O)O)C1CC(Sc3ccccc3[N+](=O)[O-])C(Cl)C21` (stereo unspecified), the Potency was 5.01 µM (active).

As to `CCCC1=C(C(=O)OCC)C2(C(=O)Nc3ccc(C)cc32)C(C#N)=C(N)O1` (stereo unspecified), the Potency result was “inactive”.

For the molecule `CC(C)N1C(=O)/C(=C/C=C/c2ccco2)C(=O)N(Cc2ccco2)C1=O`, the Potency is 12.6 µM (active).

For the molecule `CC(=Nc1ccc2c(c1)CCC2)c1c(O)n(C)c(=O)n(C)c1=O`, the Potency entry is “inactive”.

With `CCCCn1c(=O)c(C(=O)Nc2ccccc2S(N)(=O)=O)c(O)c2ccccc21`, the Potency was 10 µM (active).

`O=C1NC(=O)[C@]2(Cc3ccccc3N3CCN(c4ccccc4)CC32)C(=O)N1Cc1ccccc1` (stereo partly specified): the Potency is 6.31 µM (active).

As to `Nc1ccc(S(=O)(=O)N2CCCCC2c2cccnc2)cc1` (stereo unspecified), the Potency result is “inactive”.

On to `O=C(COc1ccc(S(=O)(=O)N2CCOCC2)cc1)N1CCN(Cc2ccc3c(c2)OCO3)CC1`, for which the Potency entry is “inactive”.

Consider `Clc1ccc(C(c2ccc(Cl)cc2)n2cc[n+](CC(OCc3ccc(Cl)cc3Cl)c3ccc(Cl)cc3Cl)c2)cc1` (stereo unspecified), for which the Potency was 10 µM (active).

Consider `OC(c1ccncc1)(c1ccc(F)cc1)c1ccc(F)cc1`, for which the Potency result is “inactive”.
